The results in this text go back to ChEMBL document CHEMBL4513216, “Probing the Open Global Health Chemical Diversity Library for Multistage-Active Starting Points for Next-Generation Antimalarials” (ACS Infect Dis, 2020).

Out of some 69,000 compounds screened, about 8,600 (12%) showed an effect of 50% or more. Shown is part of a subset that was picked to be rich in strong results.

For this assay, the system named is Plasmodium berghei. Kind of assay: Screen against P. berghei liver stage (PbLuc), transformed with Luciferase, at 10uM. The note with it: tested at 10 uM. The assay is classed as functional, HepG2.
Turning to `O=S(=O)(Cc1ccc(F)cc1)NCc1ccco1`, the INHIBITION stood at 52.1%.

For `O=C(COCc1ccccc1Cl)N1CCN(c2ccc(Br)cn2)CC1`, the INHIBITION turned out to be 60.3%.

On to `O=C1CC(c2ccc3c(c2)OCO3)c2cn[nH]c2N1` (stereo not given), for which the INHIBITION is recorded as 6%.

As for `CC(C)N(C(=O)N1CCn2cncc2C1)C(C)C`, the INHIBITION is listed as 52.2%.

As to `C=c1ncsc1=C1NN=C(C2CCCN2C(=O)Cn2cccn2)O1` (stereo not given), the INHIBITION was 19.24%.

`Cc1nn(C)c(N(C)C)c1CNCc1cccc(Cn2ccnc2)c1`: the INHIBITION is given as -31.5%.

Consider `CN1CCC(Oc2ccc(NC(=O)c3ccccc3Br)cc2)CC1`, for which the INHIBITION is listed as 51.8%.

Consider `Cc1cnn(CCNCc2cccc(C#N)c2)c1`, for which the INHIBITION was 32.2%.

Regarding `COc1ccccc1OCCN1CCCCC1Cn1cncn1` (stereo not given), the INHIBITION is listed as 79.5%.

For the compound `Cc1c[nH]c(CN2CCOC(c3ccc(Cl)c(Cl)c3)C2)c(C)c1=O` (stereo not given), the INHIBITION was 19.8%.

For `c1cc(CN2CCC3(CC2)CC(N2CCCC2)CO3)co1` (stereo not given), the INHIBITION is recorded as -4.82%.

Turning to `CN1N=C(C(=O)NCCc2ccc(OC3CCCC3)cc2)CCC1=O`, the INHIBITION is on record as 45.4%.

Consider `CN1C[C@@H]2C[C@H](C(=O)Nc3cccnc3)[C@H](C1)O2`, for which the INHIBITION is listed as 41.6%.

Regarding `Cc1cc(NCC2(O)CCOCC2)c2ccccc2n1`, the INHIBITION is 26%.

For `COCCN(CCN(C)C)C(=O)NC1CCc2ccccc2C1` (stereo not given), the INHIBITION is listed as -65.3%.

On to `NCc1cnn(-c2ccccc2C(=O)N2CCCC(C(N)=O)C2)c1` (stereo not given), for which the INHIBITION is 9.05%.

For the compound `COCC(c1cccc(C(F)(F)F)c1)N(C)C(=O)c1ccoc1` (stereo not given), the INHIBITION turned out to be 40.49%.

Turning to `Cc1cnn(CC2CN(Cc3nc4ccccc4c(=O)[nH]3)CCO2)c1` (stereo not given), the INHIBITION was found to be 29.4%.

As to `CCCn1ncc(C(=O)N2CCCC(OCc3ccccn3)C2)c1C` (stereo not given), the INHIBITION came to -38.6%.

In the case of `CC(=O)NC1CCN(C(=O)Nc2cccc(SC(F)F)c2)CC1`, the INHIBITION was 27.9%.

For the compound `CC1CN(Cc2cccc(C#N)c2)CCN1c1ccc2nncn2n1` (stereo not given), the INHIBITION is listed as 53.5%.

For the compound `CS(=O)(=O)CCS(=O)(=O)Cc1cc(Cl)c2c(c1)OCCCO2`, the INHIBITION is 25.5%.

With `CCN(C(=O)Nc1nccs1)C(C)c1cccc(O)c1` (stereo not given), the INHIBITION was 71.3%.

As to `Cc1ccc(S(=O)(=O)N2CCc3ccc(F)cc32)cc1C(=O)O`, the INHIBITION is -3.2%.

For `c1ccc2nc(N3CCCC(Cn4cncn4)C3)cnc2c1` (stereo not given), the INHIBITION is -2.55%.

With `Cc1ccccc1CC(C)(C)NC(=O)CCOc1cccc(C(N)=O)c1`, the INHIBITION amounted to 69.7%.

On to `CCn1ncc2c1C(COC)N(C(=O)Cc1cccs1)CC2` (stereo not given), for which the INHIBITION is 25.8%.

Turning to `CC(=O)N[C@@H]1CN(C(=O)c2cc3sccc3[nH]2)C[C@H]1c1ccc(C)o1`, the INHIBITION came to -7.94%.

For the compound `N[C@H]1CCCN(S(=O)(=O)c2ccc(C(=O)NCC(F)F)cc2)C1`, the INHIBITION was found to be 66.1%.

Regarding `O=C1NCCCCC1SCc1coc(-c2ccccc2)n1` (stereo not given), the INHIBITION is 35.5%.

For `CC(C)c1cc(NCC(C)N2CCCC2)n2nccc2n1` (stereo not given), the INHIBITION is 65.1%.

For the compound `O=C(NCCc1coc(-c2ccc(F)cc2)n1)NC1CC1`, the INHIBITION is given as 0.914%.

As to `COCCNC(=O)c1nnn(Cc2ccccc2)c1OC`, the INHIBITION was 19.3%.

As to `O=C(c1ccco1)N1CC[C@@H]2[C@H]1CCC(=O)N2c1ccccc1`, the INHIBITION stood at 30.3%.

In the case of `COc1ncc(C2(O)CCN(Cc3cccs3)CC2)c(OC)n1`, the INHIBITION was 8.48%.

Take `CC(C)(C)n1ncc2c1CCCC2NCc1cccc2c1OCCO2` (stereo not given): the INHIBITION is on record as 35.9%.

Regarding `Cc1ncncc1C(=O)NCCN1CCC(C)CC1`, the INHIBITION is reported as -51.6%.

Regarding `COc1ccccc1CN1C(=O)O[C@@H]2CN(C(C)C)C[C@@H]21`, the INHIBITION is reported as 79.5%.

With `Cc1ccc(OCc2ccc(C(=O)O)s2)cc1C`, the INHIBITION is on record as -32.9%.

Regarding `CCCn1ncc(-c2ccnc(NC3CCSC3)n2)c1C` (stereo not given), the INHIBITION was 49.9%.

As for `CN1CCN(CCCNCc2cc(O)c3cc(F)ccc3n2)CC1`, the INHIBITION is recorded as 65.6%.

Regarding `COc1cccc(CN2CCc3nc4ccsc4c(=O)n3CC2)c1`, the INHIBITION was 54.4%.

Regarding `CNC(=O)[C@@]12CCO[C@@H]1CCN(S(=O)(=O)c1cccc(C)c1)C2`, the INHIBITION was 38.7%.

Take `Cc1cn2c(n1)CCC(NS(=O)(=O)c1sc(C)nc1C)C2` (stereo not given): the INHIBITION is 21.5%.

`CC(C)NC(=O)N1CCN(S(C)(=O)=O)CC2(CNC(=O)C2)C1` (stereo not given): the INHIBITION is -3.52%.

For `Cc1cccc(-c2nc(CN3CCCCC3Cn3cncn3)no2)c1` (stereo not given), the INHIBITION is 13.9%.

`O=C(Cc1cnc(-n2cccc2)s1)NCCCO`: the INHIBITION was -1.99%.

With `O=C(c1csc(-c2ccco2)n1)N1CCOc2ncccc21`, the INHIBITION was determined as -178%.

With `CCOC[C@@H]1CCC[C@@]12CN(Cc1nccs1)CCO2`, the INHIBITION is listed as 35.8%.

On to `CC(NCc1ccccn1)c1cc2c(cc1Br)OCCO2` (stereo not given), for which the INHIBITION is listed as 47.4%.

On to `CCCc1ncc(C(=O)c2ccc(OC)cc2)n1C`, for which the INHIBITION was determined as 0.29%.

In the case of `CCOC(=O)N1CCC(Nc2cc(CC)nc3c(C)c(C)nn23)CC1`, the INHIBITION is on record as -31.4%.

In the case of `Cc1nc(C)n(CC2CCCN2CC(=O)NCCc2ccsc2)n1` (stereo not given), the INHIBITION was determined as 91.3%.

`Cc1ccc(-c2ccnc(N(C)CC3CCCO3)n2)c(C)n1` (stereo not given): the INHIBITION was 47.4%.

As to `COc1cc(CNCCn2cc(C)cn2)cc2c1OCCO2`, the INHIBITION is recorded as 17.8%.
